According to the supplement of paper PMC10849652:
The full data set covers some 8,800 targets. This sample favours those with a hit. About 0.5% of all pairs of compound and target were hits. Values without a mark were called inactive.

How the values were obtained:
Test in all cases: log2 fold change, soluble protein after heating vs DMSO (PISA); higher = thermal stabilisation; K562 lysate, 10 uM; active = over 0.2 and 3.5 SD of the protein, either way, in both replicates (recomputed)
[1] = compound: C1=CC=C(C=C1)[C@H](COC2=CC3=C(C=C2)NC(=O)N3)NC(=O)C4=CC=CN(C4=O)CC5=CC(=C(C=C5)F)F
Method in brief: (§1)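 The values are log-two fold changes in thermal stability compared with solvent controls and come from duplicates. They were obtained by TMTpro 16plex LC-MS/MS, with channel sums equalised, on the supernatant after 21,000xg for 90 min. That supernatant came from crude K562 extract at 1 mg/mL protein treated with 10 μM compound for 30 min, heated for 3 min across 48°C-58°C, pooled and brought to 0.5% NP-40 at 4°C.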

[2] = compound: CC1=C(SC2=C1C(=N[C@H](C3=NN=C(N32)C)CC(=O)N)C4=CC=C(C=C4)Cl)C
Method in brief: as §1

[3] = compound: CC1=C2C(=CC=C1)N=C(N(C2=O)C3=CC=CC=C3C)CN4C=NC5=C(N=CN=C54)N
Method in brief: as §1

[4] = compound: Cc1sc2c(c1C)C(c1ccc(Cl)cc1)=N[C@@H](CC(=O)OC(C)(C)C)c1nnc(C)n1-2
Method in brief: as §1

[5] = compound: c1ccc([C@@H]2C[C@H]2NC2CCNCC2)cc1
Method in brief: as §1

Chain of UniProt Q9BZI7 (Q9BZI7 whole entry, looked up): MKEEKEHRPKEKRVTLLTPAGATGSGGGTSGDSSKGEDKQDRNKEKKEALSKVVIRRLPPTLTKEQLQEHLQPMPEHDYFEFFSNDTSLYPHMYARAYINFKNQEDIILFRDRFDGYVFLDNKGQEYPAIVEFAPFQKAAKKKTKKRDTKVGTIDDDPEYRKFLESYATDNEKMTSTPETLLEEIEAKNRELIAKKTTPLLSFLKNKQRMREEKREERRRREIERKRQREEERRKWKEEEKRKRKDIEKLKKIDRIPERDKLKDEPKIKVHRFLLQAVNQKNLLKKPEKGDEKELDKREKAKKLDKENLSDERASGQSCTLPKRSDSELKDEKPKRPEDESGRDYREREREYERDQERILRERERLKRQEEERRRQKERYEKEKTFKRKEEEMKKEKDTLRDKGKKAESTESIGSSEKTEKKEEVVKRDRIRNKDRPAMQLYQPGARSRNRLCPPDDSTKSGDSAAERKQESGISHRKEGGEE
Chain of UniProt Q9UK41 (Q9UK41 whole entry, looked up): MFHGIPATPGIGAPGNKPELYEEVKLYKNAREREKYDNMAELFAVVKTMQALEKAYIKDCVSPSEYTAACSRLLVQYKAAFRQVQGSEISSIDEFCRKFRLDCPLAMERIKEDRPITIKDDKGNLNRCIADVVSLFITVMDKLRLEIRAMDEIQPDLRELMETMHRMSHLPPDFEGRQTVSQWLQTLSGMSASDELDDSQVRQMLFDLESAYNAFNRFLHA
Chain of UniProt Q86UV5 (Q86UV5 whole entry, looked up): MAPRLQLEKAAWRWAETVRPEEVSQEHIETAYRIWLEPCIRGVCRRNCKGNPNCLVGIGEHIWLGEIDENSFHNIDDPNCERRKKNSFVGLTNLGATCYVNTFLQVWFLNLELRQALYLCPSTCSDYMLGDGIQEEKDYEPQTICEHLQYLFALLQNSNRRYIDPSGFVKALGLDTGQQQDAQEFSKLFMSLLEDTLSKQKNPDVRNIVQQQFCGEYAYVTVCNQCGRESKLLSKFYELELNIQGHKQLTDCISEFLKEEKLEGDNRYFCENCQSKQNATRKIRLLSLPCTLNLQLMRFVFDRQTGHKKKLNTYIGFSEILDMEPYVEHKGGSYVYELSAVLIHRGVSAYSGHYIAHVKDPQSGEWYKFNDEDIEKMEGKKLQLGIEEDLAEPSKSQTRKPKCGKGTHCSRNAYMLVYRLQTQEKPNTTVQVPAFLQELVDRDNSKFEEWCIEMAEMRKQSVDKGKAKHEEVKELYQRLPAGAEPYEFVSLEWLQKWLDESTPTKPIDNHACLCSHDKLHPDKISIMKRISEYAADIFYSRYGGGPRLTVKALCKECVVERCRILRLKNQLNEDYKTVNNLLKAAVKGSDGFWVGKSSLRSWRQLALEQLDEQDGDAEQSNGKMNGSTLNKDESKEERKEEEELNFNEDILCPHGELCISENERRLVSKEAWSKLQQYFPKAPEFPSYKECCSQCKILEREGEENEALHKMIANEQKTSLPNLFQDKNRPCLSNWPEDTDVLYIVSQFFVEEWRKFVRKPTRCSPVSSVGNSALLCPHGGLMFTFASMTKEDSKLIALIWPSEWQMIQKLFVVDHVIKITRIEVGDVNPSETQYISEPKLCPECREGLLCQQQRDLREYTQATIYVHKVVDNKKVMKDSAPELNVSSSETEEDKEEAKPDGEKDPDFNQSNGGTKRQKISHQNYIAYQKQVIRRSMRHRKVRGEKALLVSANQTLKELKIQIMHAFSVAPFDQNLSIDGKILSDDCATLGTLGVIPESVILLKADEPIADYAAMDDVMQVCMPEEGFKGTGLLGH
Chain of UniProt O14980 (O14980 whole entry, looked up): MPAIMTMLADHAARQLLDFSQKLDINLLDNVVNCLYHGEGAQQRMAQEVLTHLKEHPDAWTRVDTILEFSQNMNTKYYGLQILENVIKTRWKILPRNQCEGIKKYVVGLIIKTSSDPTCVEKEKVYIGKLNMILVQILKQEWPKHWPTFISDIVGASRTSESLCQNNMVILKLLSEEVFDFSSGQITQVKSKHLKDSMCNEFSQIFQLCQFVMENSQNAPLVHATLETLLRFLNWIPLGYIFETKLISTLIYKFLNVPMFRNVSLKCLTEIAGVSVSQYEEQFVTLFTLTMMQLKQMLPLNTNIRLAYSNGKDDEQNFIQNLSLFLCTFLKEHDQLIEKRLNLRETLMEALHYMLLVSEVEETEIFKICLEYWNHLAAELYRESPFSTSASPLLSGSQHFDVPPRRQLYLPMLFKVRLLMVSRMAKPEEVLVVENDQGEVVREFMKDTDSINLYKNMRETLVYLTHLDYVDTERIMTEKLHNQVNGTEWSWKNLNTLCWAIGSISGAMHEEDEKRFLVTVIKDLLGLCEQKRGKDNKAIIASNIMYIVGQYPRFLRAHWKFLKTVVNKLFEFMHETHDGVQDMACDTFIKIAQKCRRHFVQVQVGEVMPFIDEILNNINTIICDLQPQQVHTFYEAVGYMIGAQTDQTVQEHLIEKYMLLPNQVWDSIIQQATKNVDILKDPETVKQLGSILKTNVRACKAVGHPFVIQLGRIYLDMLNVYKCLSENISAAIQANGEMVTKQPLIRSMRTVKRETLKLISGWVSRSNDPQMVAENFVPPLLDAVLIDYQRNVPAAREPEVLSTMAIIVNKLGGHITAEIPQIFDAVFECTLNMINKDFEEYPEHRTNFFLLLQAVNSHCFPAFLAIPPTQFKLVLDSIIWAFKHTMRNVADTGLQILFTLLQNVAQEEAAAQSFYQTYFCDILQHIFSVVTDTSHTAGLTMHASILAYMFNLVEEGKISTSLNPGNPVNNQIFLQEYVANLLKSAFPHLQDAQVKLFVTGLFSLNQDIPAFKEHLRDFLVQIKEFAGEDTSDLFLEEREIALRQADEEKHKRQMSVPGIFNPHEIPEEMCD
Chain of UniProt Q9UBK9 (Q9UBK9 whole entry, looked up): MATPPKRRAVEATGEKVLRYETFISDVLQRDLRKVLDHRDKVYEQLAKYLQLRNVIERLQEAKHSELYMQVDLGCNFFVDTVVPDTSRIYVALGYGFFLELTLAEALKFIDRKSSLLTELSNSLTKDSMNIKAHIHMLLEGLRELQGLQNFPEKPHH
Chain of UniProt Q9H9H4 (Q9H9H4 whole entry, looked up): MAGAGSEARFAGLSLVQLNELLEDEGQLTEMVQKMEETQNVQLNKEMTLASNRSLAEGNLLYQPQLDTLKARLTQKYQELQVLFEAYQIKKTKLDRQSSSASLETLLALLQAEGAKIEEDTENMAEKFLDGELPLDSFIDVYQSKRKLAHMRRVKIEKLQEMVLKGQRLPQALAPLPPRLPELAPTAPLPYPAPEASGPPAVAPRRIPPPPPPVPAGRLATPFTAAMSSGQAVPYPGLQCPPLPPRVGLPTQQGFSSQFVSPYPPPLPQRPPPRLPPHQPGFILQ
Chain of UniProt Q9UBW7 (Q9UBW7 whole entry, looked up): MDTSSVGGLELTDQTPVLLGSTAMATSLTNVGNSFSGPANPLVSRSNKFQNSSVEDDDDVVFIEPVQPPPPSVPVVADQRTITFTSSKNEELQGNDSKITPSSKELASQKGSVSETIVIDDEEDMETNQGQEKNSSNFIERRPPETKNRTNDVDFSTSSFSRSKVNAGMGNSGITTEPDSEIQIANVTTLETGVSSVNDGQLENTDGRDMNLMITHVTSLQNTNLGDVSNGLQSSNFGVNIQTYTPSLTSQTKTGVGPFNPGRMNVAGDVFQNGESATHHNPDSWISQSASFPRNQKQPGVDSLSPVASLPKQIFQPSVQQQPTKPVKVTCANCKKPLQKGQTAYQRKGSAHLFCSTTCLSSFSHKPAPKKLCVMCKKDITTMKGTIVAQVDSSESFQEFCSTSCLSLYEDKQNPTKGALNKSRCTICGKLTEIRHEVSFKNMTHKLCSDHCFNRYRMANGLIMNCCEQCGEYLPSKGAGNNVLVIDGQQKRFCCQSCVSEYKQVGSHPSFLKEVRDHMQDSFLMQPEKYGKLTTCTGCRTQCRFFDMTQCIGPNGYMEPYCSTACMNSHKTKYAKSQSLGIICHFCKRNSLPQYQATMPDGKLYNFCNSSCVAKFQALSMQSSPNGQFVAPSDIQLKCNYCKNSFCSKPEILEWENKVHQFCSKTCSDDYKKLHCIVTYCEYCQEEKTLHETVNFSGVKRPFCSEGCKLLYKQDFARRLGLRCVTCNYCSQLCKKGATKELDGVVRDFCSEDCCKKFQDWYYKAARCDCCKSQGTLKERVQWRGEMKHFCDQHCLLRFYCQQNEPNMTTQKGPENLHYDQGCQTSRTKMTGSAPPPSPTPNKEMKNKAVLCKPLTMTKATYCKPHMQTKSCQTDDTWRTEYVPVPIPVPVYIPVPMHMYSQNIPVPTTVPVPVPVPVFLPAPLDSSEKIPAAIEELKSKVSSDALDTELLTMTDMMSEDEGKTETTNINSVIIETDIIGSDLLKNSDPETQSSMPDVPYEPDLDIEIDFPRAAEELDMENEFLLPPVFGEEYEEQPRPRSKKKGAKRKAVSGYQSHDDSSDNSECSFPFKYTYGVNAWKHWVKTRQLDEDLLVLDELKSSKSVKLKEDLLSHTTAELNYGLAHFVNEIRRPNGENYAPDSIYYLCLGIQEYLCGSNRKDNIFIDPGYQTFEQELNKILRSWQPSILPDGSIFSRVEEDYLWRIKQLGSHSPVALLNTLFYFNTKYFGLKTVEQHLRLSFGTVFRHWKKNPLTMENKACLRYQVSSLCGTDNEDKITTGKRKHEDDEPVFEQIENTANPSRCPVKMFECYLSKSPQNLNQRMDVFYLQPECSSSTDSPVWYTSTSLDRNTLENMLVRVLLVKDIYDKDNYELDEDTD
Chain of UniProt P63027 (P63027 whole entry, looked up): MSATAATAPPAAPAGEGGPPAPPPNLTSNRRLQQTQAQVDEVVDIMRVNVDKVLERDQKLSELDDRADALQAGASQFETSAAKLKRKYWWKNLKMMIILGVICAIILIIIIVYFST
Chain of UniProt Q96NC0 (Q96NC0 whole entry, looked up): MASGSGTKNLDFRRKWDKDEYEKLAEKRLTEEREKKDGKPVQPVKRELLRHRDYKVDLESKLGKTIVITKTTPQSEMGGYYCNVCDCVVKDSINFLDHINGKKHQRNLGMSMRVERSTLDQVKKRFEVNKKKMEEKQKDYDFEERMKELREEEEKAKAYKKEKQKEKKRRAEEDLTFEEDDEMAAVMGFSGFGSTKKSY

Target	log2 fold change [1]	log2 fold change [2]	log2 fold change [3]	log2 fold change [4]	log2 fold change [5]
ZMYND8 isoform 19 (UniProt Q9ULU4)	-0.006	-0.011	0.055	0.011	-0.026
VRK1 (UniProt Q99986)	-0.002	0.017	0.023	-0.005	0.034
ZNHIT6 (UniProt Q9NWK9)	0.106	-0.063	0.013	0.089	0.008
WDCP (UniProt Q9H6R7)	0.023	0.068	-0.04	0.049	0.025
WEE1 (UniProt P30291)	-0.002	-0.099	-0.047	0.03	–
YTHDC2 (UniProt Q9H6S0)	0.004	-0.018	-0.078	-0.002	0.058
UPF3B (UniProt Q9BZI7)	0.031	-0.008	-0.043	0.022	-0.097
UTP18 (UniProt Q9Y5J1)	0.117	-0.005	-0.088	-0.013	0.059
ZDHHC18 (UniProt Q9NUE0)	0.103	0.115	0.075	-0.072	0.043
ZFYVE19 isoform 3 (UniProt Q96K21)	0.062	-0.075	–	–	–
USP10 isoform 2 (UniProt Q14694)	-0.038	0.029	0	-0.013	0.023
VAV1 (UniProt P15498)	-0.025	0.001	-0.011	-0.017	-0.068
USP48 (UniProt Q86UV5)	-0.104	-0.028	-0.029	0.098	-0.187
ZNF217 (UniProt O75362)	-0.037	0.075	0.129	0.053	0
ZC2HC1A (UniProt Q96GY0)	0.059	-0.046	-0.018	0.106	-0.058
USE1 (UniProt Q9NZ43)	0.006	0.008	-0.119	-0.109	-0.002
UNKL (UniProt E9PDK2)	-0.025	0.09	0.249	0.022	–
ZSWIM8 isoform 4 (UniProt A7E2V4)	0.076	-0.038	0.071	0.013	0.03
XPO5 (UniProt Q9HAV4)	-0.046	-0.021	0.002	-0.021	0.032
VPS28 (UniProt Q9UK41)	-0.087	-0.04	-0.013	0.073	0
XPO6 (UniProt Q96QU8)	-0.053	0.057	0.023	0.039	-0.045
ZZEF1 (UniProt O43149)	-0.022	-0.004	0.012	-0.05	-0.028
YLPM1 (UniProt P49750)	-0.029	-0.04	0.034	0.005	0.05
ZC3HC1 (UniProt Q86WB0)	0.002	0.045	0.006	0.019	0.061
URGCP (UniProt Q8TCY9)	0.003	0.036	0.044	0.047	–
VPS37B (UniProt Q9H9H4)	0.028	0.039	0.01	-0.01	0.064
WIPI2 (UniProt Q9Y4P8)	0.03	-0.033	-0.008	-0.055	-0.096

Target	log2 fold change [1]	log2 fold change [2]	log2 fold change [3]	log2 fold change [4]	log2 fold change [5]
ZMYM2 (UniProt Q9UBW7)	0.105	0.07	0.062	0.015	0.183
XPO1 (UniProt O14980)	-0.024	0.023	0.012	0.008	0.023
USP34 (UniProt Q70CQ2)	-0.002	-0.015	0	-0.004	0.073
ZMAT2 (UniProt Q96NC0)	0.037	-0.01	0.03	0.03	0.013
WRNIP1 (UniProt Q96S55)	-0.051	-0.033	0.024	0.016	0.06
WRN (UniProt Q14191)	0.006	-0.017	0.009	0.01	0.006
VPS35L (UniProt Q7Z3J2)	0.013	0.004	0.044	-0.032	0.013
WDR24 (UniProt Q96S15)	-0.066	-0.475 (active)	-0.093	0.002	-0.024
VARS (UniProt P26640)	-0.022	0.013	0.013	0	0.031
ZNF845 (UniProt Q96IR2)	-0.239	0.048	0.114	-0.058	0.083
ZHX1 (UniProt Q9UKY1)	0.016	0.036	0.022	-0.224	-0.22
VAMP2 (UniProt P63027)	-0.045	-0.053	-0.024	0.014	0.081
VCPIP1 (UniProt Q96JH7)	-0.025	-0.008	0.002	-0.052	-0.002
XPOT (UniProt O43592)	-0.017	0.008	0.037	0.003	0.021
UNC45A (UniProt Q9H3U1)	-0.036	-0.011	0.036	0.004	0.039
XPNPEP1 isoform 3 (UniProt Q9NQW7)	-0.007	-0.025	0.002	0.044	-0.006
ZFPM1 (UniProt Q8IX07)	0.073	-0.033	-0.012	-0.036	0.078
WDR3 (UniProt Q9UNX4)	0.039	-0.026	0.006	-0.014	0.056
WDR20 isoform 7 (UniProt Q8TBZ3)	-0.037	-0.002	0.035	-0.176	-0.124
ZNF609 (UniProt O15014)	0.009	0.008	0.078	-0.047	-0.082
WDHD1 (UniProt O75717)	0.018	-0.011	-0.017	0.011	0.067
VPS4A (UniProt Q9UN37)	-0.056	0.034	-0.102	0.017	0.074
VPS41 (UniProt P49754)	-0.046	0.005	-0.016	0.067	0.13
USP48 isoform 8 (UniProt Q86UV5)	0.006	-0.016	0.015	0.003	0.035
ZC3H11A (UniProt O75152)	-0.015	0	0.081	0.023	0.063
USP22 (UniProt Q9UPT9)	0.039	-0.025	0.012	0.045	0.055
UXT isoform 2 (UniProt Q9UBK9)	0.033	0.026	0.008	-0.053	-0.071
